# Measurements reported in PubChem BioAssay AID485346 (Sanford-Burnham Center for Chemical Genomics, 2010).
# About 10,000 (3%) of roughly 330,000 compounds were called active. The list comes from a sample in which actives are over-represented; it also holds similar structures and randomly drawn compounds. Values without a mark were called inactive.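 Rule for the calls: active = inhibition of at least 50% at 8 µM in the primary screen; inactive = the rest.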
# Molecular target: Protein Mdm4 (Homo sapiens) + E3 ubiquitin-protein ligase Mdm2 (Homo sapiens) (UniProt O15151+Q00987)
# Experiment: disruptors of Mdm2/MdmX RING complex – cell-based, luminescence, split luciferase, SaOS-2, uHTS, primary screen (AID 485346)
# Settings: SaOS-2 split-luciferase Mdm2/MdmX complementation, at 8 µM, active compounds read high
# Chain of Protein Mdm4 (Homo sapiens) + E3 ubiquitin-protein ligase Mdm2 (Homo sapiens) (O15151 whole entry, looked up): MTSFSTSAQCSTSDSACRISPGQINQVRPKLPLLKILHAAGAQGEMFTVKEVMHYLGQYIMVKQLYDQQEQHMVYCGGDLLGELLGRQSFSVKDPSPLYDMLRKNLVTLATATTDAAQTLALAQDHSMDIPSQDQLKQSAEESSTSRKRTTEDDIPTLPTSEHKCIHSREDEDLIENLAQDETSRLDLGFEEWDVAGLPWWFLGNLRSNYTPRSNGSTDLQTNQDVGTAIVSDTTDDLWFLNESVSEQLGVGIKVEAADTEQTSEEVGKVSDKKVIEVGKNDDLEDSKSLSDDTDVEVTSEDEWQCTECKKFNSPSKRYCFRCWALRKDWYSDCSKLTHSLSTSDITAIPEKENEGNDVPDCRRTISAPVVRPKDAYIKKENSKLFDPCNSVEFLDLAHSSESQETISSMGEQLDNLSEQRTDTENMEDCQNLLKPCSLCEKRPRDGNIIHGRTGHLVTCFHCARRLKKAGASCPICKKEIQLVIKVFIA
# Chain of Protein Mdm4 (Homo sapiens) + E3 ubiquitin-protein ligase Mdm2 (Homo sapiens) (Q00987 whole entry, looked up): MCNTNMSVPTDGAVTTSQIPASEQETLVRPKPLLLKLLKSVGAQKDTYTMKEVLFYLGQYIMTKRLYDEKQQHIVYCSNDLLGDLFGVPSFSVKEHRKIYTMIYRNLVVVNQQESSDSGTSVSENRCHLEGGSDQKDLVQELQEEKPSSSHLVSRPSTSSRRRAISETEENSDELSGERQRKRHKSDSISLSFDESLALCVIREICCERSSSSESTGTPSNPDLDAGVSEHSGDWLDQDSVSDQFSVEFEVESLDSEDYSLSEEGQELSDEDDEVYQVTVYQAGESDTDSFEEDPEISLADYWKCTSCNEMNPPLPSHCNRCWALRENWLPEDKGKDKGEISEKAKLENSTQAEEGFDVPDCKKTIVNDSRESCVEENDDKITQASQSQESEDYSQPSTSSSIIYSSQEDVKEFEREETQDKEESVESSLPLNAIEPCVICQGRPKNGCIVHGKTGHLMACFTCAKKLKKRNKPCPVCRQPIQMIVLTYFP
row,SMILES,inhibition
1,CC(C)C[C@H](NC(=O)Nc1cccc(C(F)(F)F)c1)C(=O)O,29.7%
2,N#C/C(=C\c1ccc(-c2cccc([N+](=O)[O-])c2)o1)C(=O)NCCN1CCOCC1,10.3%
3,Cn1cc(S(=O)(=O)N2CCN(c3ccc(F)cc3)CC2)c(=O)n(C)c1=O,8.49%
4,O=C(CN1CCCCCC1)NCCN1C(=O)S/C(=C\c2ccccc2Cl)C1=O,3.22%
5,c1ccc(-c2cnc(CN3CCN(c4ccccc4)CC3)o2)cc1,-0.44%
6,NC(=O)CSc1nnc(NC(=O)c2ccc3ccccc3c2)s1,-8.44%
7,Cc1ccc(-n2c(=O)cc(N3CCN(Cc4ccccc4)CC3)[nH]c2=O)cc1,27.6%
8,CC(=O)NCC(=O)N1CCC(n2nccc2NC(=O)CCCc2ccccc2)CC1,-4.94%
9,CCOc1ccccc1C(=O)NC1CC2CCCC(C1)N2Cc1ccccc1 (centres undefined),-3.94%
10,CCOP(=O)(OCC)C(Nc1cccc(C)c1)c1ccc(F)cc1 (centres undefined),-2.51%
11,CCOC(=O)N1CCN(C(=O)c2ccc(S(=O)(=O)c3ccc(C)cc3)c(NC(C)=O)c2)CC1,50.8% (active)
12,COc1ccccc1C(=O)NC(=O)COC(=O)C1CC1,-22.8%
13,COc1cc(OC)cc(C(=O)NC2CCN(C(=O)N3c4ccccc4Sc4ccccc43)CC2)c1,9.25%
14,CCCN(CCC)c1nc2c(C)cccn2c(=O)c1/C=C1/SC(=S)N(Cc2ccco2)C1=O,2.98%
15,CCN(CC)CCn1cnc2c1c(=O)[nH]c(=O)n2Cc1ccccc1,14.5%
16,CCCCN(CC)CCCNC(=O)c1ccc(CSc2nc3ccncc3[nH]2)cc1,6.18%
17,COc1ccc(S(=O)(=O)N2CCN(c3cnccn3)CC2)cc1,13.5%
18,OCCCNC(c1ccccc1)c1ccc(O)cc1 (centres undefined),4.25%
19,Cc1cccc(C(=O)Nc2ccccc2-c2nnn(CC(=O)Nc3ccc4c(c3)OCCO4)n2)c1,15.2%
20,CCCCCCSc1ccc(-c2nc3ccc(Cl)cn3c2NCc2ccccc2)cc1,-24.5%

row,SMILES,inhibition
1,CCOC(=O)/C(=C\c1ccc([N+](=O)[O-])cc1)C(=O)c1cc(C(C)=O)c(Nc2ccccc2)s1,99.3% (active)
2,COc1ccc(-c2c(C)cc3oc(=O)cc(-c4ccccc4)c3c2C)cc1OC,7.66%
3,O=C(NCc1ccccc1)c1ccc(S(=O)(=O)Nc2cccc(C(F)(F)F)c2)cc1,25.2%
4,CCN1CCN(c2ccc(S(=O)(=O)N3CCCCC3)cc2NC(=O)Cc2c(Cl)cccc2Cl)CC1,65.1% (active)
5,Oc1c(Br)cccc1/C=N/Nc1c(F)c(F)c(F)c(F)c1F,82.4% (active)
6,CCOC(=O)Cn1c2c(c(-c3ccccc3OC)cc1=O)CCCC2,-13.8%
7,CC(=O)NC1CCN(CC(=O)Nc2nccs2)CC1,10.5%
8,Cc1c(C#N)c(NC(=O)c2ccccc2)n(Cc2ccccc2)c1C,29.1%
9,COc1ccccc1NC(=O)c1cc(Cl)nc2ccccc12,-6.72%
10,CCN(C(=O)Cc1c(C(=O)O)n(CC)c2ccccc12)c1ccccc1C,13.2%
11,COc1cc(CC(=O)Nc2nc(-c3ccc(F)c(F)c3)cs2)cc(OC)c1OC,28.8%
12,CCc1ccccc1NC(=O)[C@@H]1CCC(=O)N1C1OC(=O)c2c1ccc(OC)c2OC (some centres undefined),18.1%
13,O=C(NN1CCOCC1)c1cccc(F)c1,6.11%
14,Cc1cc(C(=O)N/N=C/c2ccccn2)c2ccccc2n1,-15.6%
15,COc1ccc(-c2cc(-c3ccc(N)cc3)nc(N)c2C#N)cc1OC,32.6%
16,CC(Oc1ccc(Br)cc1)C(=O)NC1CCCCCC1 (centres undefined),0.219%
17,CCN(CC)c1ccc(/C=N/NC(=O)c2cnccn2)c(O)c1,72.8% (active)
18,Cc1cccc([C@@H]2[C@@H]3C(=O)N(Cc4ccccc4)C(=O)[C@@H]3[C@]3(Cc4ccc(Cl)cc4)C(=O)N(c4cccc(Cl)c4)C(=O)N23)c1,8.94%
19,COc1ccccc1NC(=O)C1CCN(C(=O)c2ccc(C(C)(C)C)cc2)CC1,28.8%
20,OCCCNc1nc(-c2ccccc2)c2cc(Cl)ccc2n1,19.5%

row,SMILES,inhibition
1,O=C(NCC#CCSc1nnc(-c2cccc3ccccc23)o1)c1cccs1,81.5% (active)
2,CCOC(=O)[C@H]1[C@H]2COc3cc(OC)ccc3[C@@H]2N2C(=O)CN(Cc3ccc(Cl)cc3)C(=O)[C@@]12C,-12%
3,CCOCCCNC(=S)N1CCC(NC(=O)C2CCCCC2)CC1,15.2%
4,CNc1ccc(SC#N)cc1,0.392%
5,CC(=O)Nc1ccc(NC(=O)COC(=O)c2ccccc2C(=O)c2ccccc2)cc1,2.79%
6,CCCC(=O)Nc1nc2ccc(NC(=O)c3c(F)c(F)c(OC)c(F)c3F)cc2s1,40.2%
7,S=c1[nH]nc2c3c4c(sc3ncn12)CCCC4,14%
8,O=C1Nc2ccc([N+](=O)[O-])cc2C1=Nc1cccc(CO)c1,30.4%
9,Cc1cc2cc3c(cc2nc1SCC(=O)Nc1c(C)cccc1C)CCC3,56.1% (active)
10,O=C1c2ccccc2C2=Nc3ccccc3SC(c3ccccc3F)C12 (centres undefined),65.3% (active)
11,Cc1cc(C)cc(NC(=O)Cn2cnc3c(nnn3Cc3ccc(F)cc3)c2=O)c1,64.8% (active)
12,Cc1ccc(-c2nc3ccccc3[nH]2)cc1NC(=O)c1sc2ccccc2c1Cl,99.3% (active)
13,COc1cccc(CNc2nc(C(F)(F)F)nc3ccccc23)c1,31.6%
14,N#Cc1c(N)sc2c1CCN(C(=O)OCc1ccccc1)C2,17.8%
15,O=C1C(=O)N(CC2COc3ccccc3O2)c2ccccc21 (centres undefined),26.1%
16,COc1ccc2c(c1)O/C(=C\c1ccccc1O)C2=O,-152%
17,Cc1cccc(N2O[C@H]3C=CC2CCCC3)n1,15.6%
18,COc1ccc(C(=O)NCc2nnc(SCC(=O)Nc3cccc(OC)c3)o2)cc1,20.2%
19,CCOc1cc(/C=C/c2nc3ccccc3c(=O)[nH]2)cc(Br)c1OC,69.3% (active)
